# Bioassay records: PubChem BioAssay, National Center for Advancing Translational Sciences (NCATS)
# HepG2 viability: qHTS for Inhibitors of TGF-b: Cytotox Counterscreen | HepG2 CAGA-GFP viability, ATP luminescence, 18 h | Potency, µM (top dose mostly 46.1 µM), without a hit: top-dose activity change, negative = cytotoxicity, actives largely listed as cytotoxic | actives 0.76% (n = 410,000); also: potency is read from the fitted curve at half-maximal effect
#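 CellTiter-Glo luminescence gave cytotoxicity after 18 hours at 37 degrees C. The cells were HepG2 CAGA-GFP in 1% FBS DMEM, stimulated with 500 pg/mL TGF-beta after compound addition. %Activity was normalised to no-cell wells (complete cell-killing) and DMSO (no toxicity), and curves were fitted and classified.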
# TGFb inhibitor: qHTS for Inhibitors of TGF-b; HepG2 CAGA-GFP TGF-b/SMAD3 reporter, GFP fluorescence, 18 h; TGF-beta stimulated, 500 pg/mL final; Potency, µM (doses to about 46.1 µM), without a hit: at the top dose activity, negative = inhibition, actives largely listed as inhibitors; actives 1.2% (n = 410,000); also: potency is read from the fitted curve at half-maximal effect; % is scaled to controls: 0 for no effect and ±100 for the full control effect; nearly all actives have a fitted effect of over 65% in size
#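 HEPG2 CAGA-GFP, 1000 cells/well; 2 h settle, 37 C; cpd via pin tool; TGF-b 500 pg/mL final; 18 h, 37 C; GFP imaging ex488/em500-530; %Activity normalised to -TGF-b and +DMSO controls; CRC fit, curve class.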
# ATXN viability: Viability Counterscreen for Primary qHTS for Inhibitors of ATXN expression. S2 cells (HEK-293 line with an ATXN2-luciferase reporter) viability, CellTiter-Fluor protease fluorescence, 24 h. Potency, µM (doses to about 56.7 µM), most hits filed as cytotoxic. actives 0.49% (n = 400,000). AID 651635, 2014; also: potency is read from the fitted curve at half-maximal effect; nearly all actives have a fitted effect of over 40% in size
# ATXN2 expr inh: Primary qHTS for Inhibitors of ATXN expression. HEK-293 ATXN2-luciferase reporter, luminescence, 24 h. actives 0.72% (n = 360,000). Potency, µM (series often up to 57 µM), without a hit: top-dose activity change, negative = inhibition, actives largely listed as inhibitors; also: potency is read from the fitted curve at half-maximal effect; % is scaled to controls: 0 for no effect and ±100 for the full control effect; nearly all actives have a fitted effect of over 55% in size
#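 qHTS (up to 57 uM final) was run with 24 h compound exposure of reporter cells at 37 °C. Each well was multiplexed: SteadyGlo luminescence measured ATXN2-luciferase expression after a fluorogenic Gly-Phe-AFC viability readout (25 uM final).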
# IL-1B inflam inh: qHTS for Inhibitors of Inflammasome Signaling: IL-1-beta AlphaLISA Primary Screen | THP-1 LPS/ATP IL-1B secretion, AlphaLISA, 16 h; hits give low values | actives 4.7% (n = 360,000) | activity change, % at 57.5 µM; in the data active = activity change below about -50%; inconclusive = mostly about -30% to -49%; also: % is scaled to controls: 0 for no effect and ±100 for the full control effect
#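 Secreted IL-1B measured by AlphaLISA bead assay after 16 h compound exposure of THP-1 cells; compounds (final up to 57.5 uM) added 1 h before LPS (250 ng/mL) and ATP (1.25 mM) stimulation; lower signal means less secretion.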
# * = called active by the depositor; i = inactive; ? = inconclusive; . = no result shown; [ ] = dose if it differs, or a comment. An excerpt weighted towards active compounds, which were near 5.7% of everything screened. Unless noted, calls follow the shape of the dose curve; as a rule, active = well fitted curve in the direction sought with a large enough effect; inconclusive = small, poorly fitted or top-dose-only effect, or another doubt; inactive = no such curve, though single readings can be large; an effect the other way counts as inactive or inconclusive.
SMILES,HepG2 viability,TGFb inhibitor,ATXN viability,ATXN2 expr inh,IL-1B inflam inh
Cc1ccccc1CN1C(=O)c2ccccc2S1(=O)=O,-25%,-1%,i,8%,-22
CCOc1ccc(OCc2cccc(C(=O)N3CCCCCC3)c2)cc1,-1%,-15%,i,.,-28
Cc1cc(C(=O)N/N=C/c2cc(Br)ccc2OC(=O)c2ccccc2Cl)n[nH]1,-21%,-22%,.,?,78
c1cc2cc(-c3c(-c4ccc5c(c4)OCO5)noc3-c3ccsc3)ccc2[nH]1,-85%,?,i,14%,-57*
COc1cccc(Nc2nc(C(N)Cc3ccc(C(F)(F)F)cc3)cs2)n1 (stereo unspecified),10µM*,?,.,20µM*,?
COc1cc(=O)n2c(c1C(=O)N(C)Cc1nonc1C)CCN(CC1CC=CCC1)CC2 (stereo unspecified),.,.,i,.,.
COc1ccc(CNC(=O)c2ccc3c(c2)CCN3S(=O)(=O)c2ccc(C)cc2)cc1,-22%,-26%,i,-16%,.
CCCC(CCC)C(=O)Nc1cccc(-c2cn3c(n2)SCC3)c1,-5%,8%,i,.,-4
O=C1/C(=C/c2ccncc2)SC(=S)N1C1CCS(=O)(=O)C1 (stereo unspecified),20µM*,?,?,-10%,-92*
Clc1cccc(-c2ccc(/C=N/n3cnnc3)o2)c1,3%,7%,i,6%,-54*
O=C(C1CCN(S(=O)(=O)c2cccc3nsnc23)CC1)N1CCCc2ccccc21,-7%,-3%,i,0%,-52*
Cc1cc(C)c2sc(N(CCN(C)C)C(=O)c3c(F)cccc3F)nc2c1,-40%,?,i,-17%,-71*
O=C(N/N=C/C(Br)=C/c1ccccc1)c1cccnc1,-23%,-30%,i,5%,-95*
Cc1ccc2c(c1)C(=O)C(=O)N2Cc1ccc(OC(C)C)cc1,-48%,10µM*,?,?,.
CC1=NC(Nc2nc(C)c3ccccc3n2)=NC(C)(C)C1,-22%,0%,?,?,-100*
CCOC(=O)C1(CCCc2ccccc2)CCN(Cc2nccn2CC)CC1,-25%,?,i,-33%,-55*
COc1ccc(CN2CCCC(CNC(=O)c3ccc(F)cc3)C2)c(C)c1C (stereo unspecified),7.9µM*,-12%,i,.,-25
CC(C)CN1CCN(Cc2cnc(-c3ccc(Cl)cc3)nc2)CC1CCO (stereo unspecified),-55%,-24%,i,.,15
CCc1cccc(N(C(=O)c2csnn2)C(C(=O)NC(C)(C)C)c2ccccn2)c1 (stereo unspecified),0%,-9%,i,-1%[11.3 µM],-56*
C/C(=N\NC(=O)c1cc(-c2cccnc2)nc2ccccc12)c1ccc(O)cc1O,-20%,-9%,?,4µM*,49
CCOC(=O)CNS(=O)(=O)c1ccc(F)cc1Br,-4%,4%,.,.,.
COc1ccc2c(c1OC)CN1CCc3cc4c(cc3[C@@H]1[C@@H]2O)OCO4,-20%,20%,i,2%,8
Cc1ccc(-c2cc(C(=O)Nc3ccncc3)c3ccccc3n2)cc1,-4%,-8%,?,-34%,-78*
O=C(NCCn1cc(SCc2cccc(F)c2)c2ccccc21)c1cccc(C(F)(F)F)c1,-48%,?,?,0%,.
Cc1cccc(NS(=O)(=O)c2cccc(C(=O)N3CCCCCCC3)c2)c1,-31%,?,i,?,-60*
Cc1ccc(Cl)cc1N1CCN(C(=O)COc2cc(=O)n(C)c3ccccc23)CC1,-37%,?,?,-14%,.
Cc1ccc(CCNC(=O)c2ccc(CS(=O)(=O)Cc3ccccc3F)o2)cc1,-16%,-36%,?,-13%,-8
CC(=O)c1cc2c(cc1NC(=O)c1cnn(-c3ccc(C)cc3)c1-n1cccc1)OCO2,-12%,1%,.,.,.
Cc1ccc(C(=O)N2c3ccccc3N(Cc3ccccc3)C(=O)C2(C)C)cc1,-30%,?,i,?,-68*
Fc1cccc(-c2nnn3c2nc(Cl)c2ccccc23)c1,5%,?,i,14%,29
